Results filed as inconclusive are left out. The source made the active and inactive calls. How the source made its calls, unless noted: active means hit-call score of the fitted dose curve at least 0.9, where 1 is the maximum; inactive means score below 0.9.
Columns and labels:
[1] = target: Paired box protein Pax-6 (Homo sapiens) (UniProt P26367); assay: ATG_Pax6_CIS: Attagene CIS-FACTORIAL HepG2 Assay for human Paired Box 6 (PAX6) (AID 2282956); conditions: HepG2 CIS-FACTORIAL PAX6 reporter transcription, RNA readout; actives raise or lower the signal
Procedure, shortened: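 HepG2 cells transiently transfected with multiplexed cis-promoter reporter units (endogenous TF activity) were dosed for 24 h. Reporter mRNA was quantified by RT-PCR, 6-FAM labeling, HpaI digestion and capillary electrophoresis; bidirectional fitting versus DMSO baseline.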

[2] = ATG_PXRE_CIS: Attagene CIS-FACTORIAL HepG2 Assay for human Pregnane X Receptor Element (PXRE) (AID 2282957); conditions: HepG2 Attagene CIS-FACTORIAL PXRE reporter, mRNA; actives raise or lower the signal
Procedure, shortened: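 HepG2 cells transiently transfected with cis-regulated multiple reporter transcription units; endogenous factor activity measured as reporter mRNA 24 h after dosing. RT-PCR, fluorescent primer extension, HpaI digestion, capillary electrophoresis; bidirectional fit versus DMSO baseline.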

[3] = ATG_RORE_CIS: Attagene CIS-FACTORIAL HepG2 Assay for human RAR-related Orphan Receptor Element (RORE) (AID 2282959); conditions: HepG2 Attagene cis-factorial RORE reporter, mRNA; actives raise or lower the signal
Procedure, shortened: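 Fluorescence intensity of reporter-specific cDNA fragments, separated by capillary electrophoresis, gives the signal. Source: HepG2 liver cells transiently transfected with cis-element reporters and exposed 24 h; DMSO-normalized bidirectional fit.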

[4] = ATG_Sox_CIS: Attagene CIS-FACTORIAL HepG2 Assay for human SRY-box transcription factor (SOX) (AID 2282960); conditions: HepG2 Attagene cis-factorial SOX reporter, mRNA; actives raise or lower the signal
Procedure, shortened: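 After 24 h of chemical treatment, transfected HepG2 reporter cells are lysed for total RNA. Transcript levels come from RT-PCR with labelled primer extension and capillary electrophoresis, analysed bidirectionally versus DMSO.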

[5] = target: Transcription factor Sp1 (Homo sapiens) (UniProt P08047); assay: ATG_Sp1_CIS: Attagene CIS-FACTORIAL HepG2 Assay for human Specificity Protein 1 (Sp1) (AID 2282961); conditions: HepG2 Sp1 cis-reporter transcription, actives raise or lower the signal
Procedure, shortened: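 Sp1-driven reporter mRNA, read as capillary electrophoresis fluorescence after RT-PCR, in transiently transfected HepG2 cells dosed for 24 h; signal change in either direction relative to DMSO.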

[6] = ATG_SREBP_CIS: Attagene CIS-FACTORIAL HepG2 Assay for human Sterol Regulatory Element Binding (SREBP) (AID 2282962); conditions: HepG2 Attagene cis-factorial SREBP reporter, mRNA; actives raise or lower the signal
Procedure, shortened: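 HepG2 cells transiently transfected with multiplexed cis-element reporter units report endogenous transcription factor activity. After 24 h of chemical exposure, reporter mRNA was quantified by RT-PCR, 6-FAM labelling, HpaI digestion and capillary electrophoresis; bidirectional fits used DMSO as baseline.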

[7] = target: Signal transducer and activator of transcription 3 (Homo sapiens) (UniProt P40763); assay: ATG_STAT3_CIS: Attagene CIS-FACTORIAL HepG2 Assay for human Signal Transducer and Activator of Transcription 3 (STAT3) (AID 2282963); conditions: HepG2, Attagene cis-factorial STAT3 reporter transcription; actives raise or lower the signal
Procedure, shortened: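 HepG2 cells transiently transfected with multiple cis-element-driven reporter units report endogenous transcription factor activity. After 24 h compound exposure, reporter mRNA is measured by RT-PCR, 6-FAM labelling, HpaI digestion and capillary electrophoresis. Fitted bidirectionally versus DMSO.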

[8] = ATG_TA_CIS: Attagene CIS-FACTORIAL HepG2 Assay for human TA Basal Promoter (AID 2282964); conditions: HepG2 Attagene CIS-factorial TA basal promoter reporter; actives raise or lower the signal
Procedure, shortened: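 Background internal-marker endpoint from a 52-component HepG2 cis-reporter panel. Cells treated 24 h; reporter transcripts quantified via RT-PCR and CE fluorescence against DMSO baseline.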

[9] = ATG_TCF_b_cat_CIS: Attagene CIS-FACTORIAL HepG2 Assay for human T-Cell-Factor with beta-catenin (TCF/b-cat) (AID 2282965); conditions: HepG2 TCF/beta-catenin cis-reporter transcription, actives raise or lower the signal
Procedure, shortened: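 HepG2 cells transiently transfected with cis-promoter-driven multiplexed reporter units; reporter mRNA measured 24 h after dosing by RT-PCR, FAM labelling, HpaI digestion and capillary electrophoresis. Bidirectional fitting relative to DMSO baseline.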

[10] = ATG_TAL_CIS: Attagene CIS-FACTORIAL HepG2 Assay for human TAL Basal Promoter (AID 2282966); conditions: HepG2 Attagene cis-factorial TAL promoter reporter; actives raise or lower the signal;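 further: background control endpoint measuring basal TAL promoter reporter mRNA not a specific factor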
Procedure, shortened: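 HepG2 cells were transiently transfected with promoter-driven multiplexed reporter units and dosed for 24 h. Reporter mRNA was measured by RT-PCR with capillary electrophoresis fluorescence; bidirectional fits used DMSO as baseline, serving as a background control.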

[11] = ATG_TGFb_CIS: Attagene CIS-FACTORIAL HepG2 Assay for human Transforming Growth Factor (TGF) (AID 2282967); conditions: HepG2 Attagene CIS TGFb reporter, mRNA transcription; actives raise or lower the signal
Procedure, shortened: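 Liver HepG2 line, cis-factorial reporter panel, 24 h dosing. Quantitation: RT-PCR products labeled with 6-FAM, cut with HpaI, resolved by capillary electrophoresis; DMSO-referenced bidirectional analysis.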

[12] = ATG_VDRE_CIS: Attagene CIS-FACTORIAL HepG2 Assay for human Vitamin D Receptor Element (VDRE) (AID 2282968); conditions: HepG2 VDRE cis-reporter transcription, actives raise or lower the signal
Procedure, shortened: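 Transiently transfected HepG2 cells carrying cis-regulated reporter transcription units were exposed for 24 h. Reporter mRNA was measured by RT-PCR with fluorescent labelling and capillary electrophoresis, and fitted in both directions against DMSO.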

[13] = target: X-box-binding protein 1 (Homo sapiens) (UniProt P17861); assay: ATG_Xbp1_CIS: Attagene CIS-FACTORIAL HepG2 Assay for human X-box Binding Protein 1 (XBP1) (AID 2282972); conditions: HepG2 XBP1 cis-element reporter, Attagene multiplex; actives raise or lower the signal
Procedure, shortened: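 HepG2 cells transiently transfected with cis-regulated multiple reporter transcription units; endogenous transcription factor activity measured 24 hours after chemical dosing. Reporter mRNA quantified by RT-PCR, 6-FAM primer extension, HpaI digestion and capillary electrophoresis; bidirectional fitting versus DMSO.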

[14] = ATG_M_19_TRANS: Attagene TRANS-FACTORIAL HepG2 Assay for M19 Transcription Factor (Internal Marker) (AID 2282974; active means hit-call score of the fitted dose curve at least 0.9, where 1 is the maximum); conditions: HepG2 Attagene TRANS-FACTORIAL M19 internal marker reporter
Procedure, shortened: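 Measured here: internal-marker reporter transcript from HepG2 cells transfected with MRTUs, harvested at 24 h. cDNA PCR products were 6-FAM labelled by primer extension, cut with HpaI for 2 h at 37 C, and resolved by CE.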

[15] = ATG_GAL4_TRANS: Attagene TRANS-FACTORIAL HepG2 Assay for GAL4 (Internal Marker) (AID 2282976; active means hit-call score of the fitted dose curve at least 0.9, where 1 is the maximum); conditions: HepG2 Attagene TRANS GAL4 internal marker reporter
Procedure, shortened: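 HepG2 cells transiently transfected with multiplexed GAL4-UAS reporter constructs were dosed for 24 h. Reporter mRNA was measured by RT-PCR, 6-FAM primer extension, HpaI digestion and capillary electrophoresis, and gain of signal was fitted relative to DMSO.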

[16] = target: Nuclear receptor subfamily 1 group I member 3 (Homo sapiens) (UniProt Q14994); assay: ATG_CAR_TRANS: Attagene TRANS-FACTORIAL HepG2 Assay for human Constitutive Androstane Receptor (CAR) (AID 2282969; active means hit-call score of the fitted dose curve at least 0.9, where 1 is the maximum;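 further: activators raise reporter mRNA above DMSO so AC50 marks induction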); conditions: HepG2 Attagene TRANS-FACTORIAL CAR reporter
Procedure, shortened: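 HepG2 cells transiently transfected with GAL4-UAS reporter units; TRANS format reads activity of exogenous chimeric NR-Gal4 protein. After 24 h dosing, reporter mRNA quantified by RT-PCR, 6-FAM labelling and capillary electrophoresis; gain of signal fitted against DMSO.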

[17] = target: Estrogen receptor (Homo sapiens) (UniProt P03372); assay: ATG_ERa_TRANS: Attagene TRANS-FACTORIAL HepG2 Assay for human Estrogen Receptor alpha (ERa) (AID 2282970; active means hit-call score of the fitted dose curve at least 0.9, where 1 is the maximum); conditions: HepG2 Attagene TRANS ERa GAL4 reporter, mRNA
Procedure, shortened: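 HepG2 cells transiently transfected with multiplexed GAL4-UAS reporter units; ERa activity read via exogenous chimeric NR-Gal4 protein. After 24 hour compound exposure, reporter mRNA measured by RT-PCR with 6-FAM labelling and capillary electrophoresis; gain-of-signal fitted relative to DMSO.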

[18] = target: Estrogen-related receptor gamma (Homo sapiens) (UniProt P62508); assay: ATG_ERRg_TRANS: Attagene TRANS-FACTORIAL HepG2 Assay for human Estrogen-Related Receptor gamma (ERRg) (AID 2282977; active means hit-call score of the fitted dose curve at least 0.9, where 1 is the maximum;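 further: hits increase reporter signal over DMSO so potencies reflect activators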); conditions: HepG2 Attagene TRANS reporter, ERRg transactivation
Procedure, shortened: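 HepG2 cells transiently transfected with multiplexed GAL4-UAS reporter units driven by chimeric NR-Gal4 proteins; 24 h exposure. Reporter mRNA quantified by RT-PCR, fluorescent labelling, HpaI digestion and capillary electrophoresis; gain of signal vs DMSO.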

[19] = target: Steroid hormone receptor ERR1 (Homo sapiens) (UniProt P11474); assay: ATG_ERRa_TRANS: Attagene TRANS-FACTORIAL HepG2 Assay for human Estrogen-Related Receptor alpha (ERRa) (AID 2282971; active means hit-call score of the fitted dose curve at least 0.9, where 1 is the maximum); conditions: HepG2 Attagene TRANS reporter, ERRa transactivation
Procedure, shortened: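 HepG2 cells transiently transfected with multiplexed GAL4-UAS reporter units reading chimeric ERRa-Gal4 activity; 24 h compound exposure. Reporter mRNA measured by RT-PCR, 6-FAM labelling, HpaI digest and capillary electrophoresis; gain of signal fitted versus DMSO baseline.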

Measured: AC50

Sequence of Steroid hormone receptor ERR1 (Homo sapiens) (P11474 whole entry, looked up, the tested form may be a part): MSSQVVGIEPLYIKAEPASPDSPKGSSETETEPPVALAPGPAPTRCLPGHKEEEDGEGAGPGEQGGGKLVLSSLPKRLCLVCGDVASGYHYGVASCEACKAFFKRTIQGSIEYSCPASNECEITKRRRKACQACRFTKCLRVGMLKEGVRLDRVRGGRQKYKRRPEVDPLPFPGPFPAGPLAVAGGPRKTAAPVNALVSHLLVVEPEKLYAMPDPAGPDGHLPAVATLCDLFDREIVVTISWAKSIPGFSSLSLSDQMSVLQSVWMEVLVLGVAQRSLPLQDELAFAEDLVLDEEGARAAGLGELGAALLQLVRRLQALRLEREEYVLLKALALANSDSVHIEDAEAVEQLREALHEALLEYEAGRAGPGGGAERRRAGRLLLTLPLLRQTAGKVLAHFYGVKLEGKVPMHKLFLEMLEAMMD
Sequence of X-box-binding protein 1 (Homo sapiens) (P17861 whole entry, looked up): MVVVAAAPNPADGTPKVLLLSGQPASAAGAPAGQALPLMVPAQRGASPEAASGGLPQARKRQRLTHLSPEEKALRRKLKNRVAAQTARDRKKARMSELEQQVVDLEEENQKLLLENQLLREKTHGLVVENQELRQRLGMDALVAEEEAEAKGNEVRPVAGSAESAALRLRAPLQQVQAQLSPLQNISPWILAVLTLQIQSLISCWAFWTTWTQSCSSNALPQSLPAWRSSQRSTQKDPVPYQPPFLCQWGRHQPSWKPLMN
Sequence of Signal transducer and activator of transcription 3 (Homo sapiens) (P40763 whole entry, looked up): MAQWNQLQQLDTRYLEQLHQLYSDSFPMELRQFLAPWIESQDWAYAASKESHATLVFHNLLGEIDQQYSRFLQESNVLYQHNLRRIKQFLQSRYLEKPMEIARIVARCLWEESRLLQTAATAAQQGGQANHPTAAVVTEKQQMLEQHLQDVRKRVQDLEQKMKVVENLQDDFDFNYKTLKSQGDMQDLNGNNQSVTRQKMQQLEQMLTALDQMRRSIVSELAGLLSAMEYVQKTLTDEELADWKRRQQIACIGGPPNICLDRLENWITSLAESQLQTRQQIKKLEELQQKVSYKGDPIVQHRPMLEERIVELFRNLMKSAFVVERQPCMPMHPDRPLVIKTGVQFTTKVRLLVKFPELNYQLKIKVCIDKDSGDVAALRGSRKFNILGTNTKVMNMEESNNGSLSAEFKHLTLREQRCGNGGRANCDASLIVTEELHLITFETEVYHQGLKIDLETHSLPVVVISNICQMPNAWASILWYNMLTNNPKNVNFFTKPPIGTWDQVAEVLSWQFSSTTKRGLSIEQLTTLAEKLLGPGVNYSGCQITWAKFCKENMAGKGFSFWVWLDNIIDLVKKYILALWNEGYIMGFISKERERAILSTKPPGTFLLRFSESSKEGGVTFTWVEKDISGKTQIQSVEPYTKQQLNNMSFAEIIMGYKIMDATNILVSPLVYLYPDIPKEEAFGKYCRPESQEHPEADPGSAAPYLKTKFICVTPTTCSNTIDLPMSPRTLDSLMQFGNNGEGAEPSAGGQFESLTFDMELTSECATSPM
Sequence of Paired box protein Pax-6 (Homo sapiens) (P26367 whole entry, looked up): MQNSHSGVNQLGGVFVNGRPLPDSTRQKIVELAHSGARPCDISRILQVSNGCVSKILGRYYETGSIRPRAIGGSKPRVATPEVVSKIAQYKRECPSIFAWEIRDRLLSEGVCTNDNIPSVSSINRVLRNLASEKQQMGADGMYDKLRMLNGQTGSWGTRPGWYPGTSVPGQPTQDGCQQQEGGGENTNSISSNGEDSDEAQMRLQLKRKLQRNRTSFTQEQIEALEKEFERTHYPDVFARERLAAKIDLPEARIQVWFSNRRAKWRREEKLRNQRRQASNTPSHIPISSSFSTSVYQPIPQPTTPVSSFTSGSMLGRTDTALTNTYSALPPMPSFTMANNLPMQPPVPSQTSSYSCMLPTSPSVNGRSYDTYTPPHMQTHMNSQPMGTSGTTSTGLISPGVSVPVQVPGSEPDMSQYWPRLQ
Sequence of Transcription factor Sp1 (Homo sapiens) (P08047 whole entry, looked up): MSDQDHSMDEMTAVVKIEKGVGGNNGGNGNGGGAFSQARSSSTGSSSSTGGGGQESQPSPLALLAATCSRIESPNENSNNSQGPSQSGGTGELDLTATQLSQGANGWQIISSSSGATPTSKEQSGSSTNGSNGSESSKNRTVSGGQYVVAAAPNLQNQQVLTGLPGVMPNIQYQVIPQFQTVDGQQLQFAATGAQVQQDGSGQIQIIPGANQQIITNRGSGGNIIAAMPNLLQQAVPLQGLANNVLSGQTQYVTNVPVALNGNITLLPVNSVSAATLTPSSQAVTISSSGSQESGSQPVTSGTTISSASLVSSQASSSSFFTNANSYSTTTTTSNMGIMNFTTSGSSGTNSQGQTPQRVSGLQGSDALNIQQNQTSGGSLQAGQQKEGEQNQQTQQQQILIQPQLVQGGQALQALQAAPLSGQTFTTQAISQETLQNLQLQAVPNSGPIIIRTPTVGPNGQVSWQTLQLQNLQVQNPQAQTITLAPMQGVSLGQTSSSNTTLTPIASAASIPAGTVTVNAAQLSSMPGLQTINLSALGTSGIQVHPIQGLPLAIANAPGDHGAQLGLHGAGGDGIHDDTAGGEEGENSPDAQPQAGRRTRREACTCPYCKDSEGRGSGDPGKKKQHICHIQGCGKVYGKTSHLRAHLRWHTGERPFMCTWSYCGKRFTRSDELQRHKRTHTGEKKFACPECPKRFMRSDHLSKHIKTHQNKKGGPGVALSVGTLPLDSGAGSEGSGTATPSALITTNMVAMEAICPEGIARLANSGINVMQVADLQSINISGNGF
Sequence of Estrogen-related receptor gamma (Homo sapiens) (P62508 whole entry, looked up, the tested form may be a part): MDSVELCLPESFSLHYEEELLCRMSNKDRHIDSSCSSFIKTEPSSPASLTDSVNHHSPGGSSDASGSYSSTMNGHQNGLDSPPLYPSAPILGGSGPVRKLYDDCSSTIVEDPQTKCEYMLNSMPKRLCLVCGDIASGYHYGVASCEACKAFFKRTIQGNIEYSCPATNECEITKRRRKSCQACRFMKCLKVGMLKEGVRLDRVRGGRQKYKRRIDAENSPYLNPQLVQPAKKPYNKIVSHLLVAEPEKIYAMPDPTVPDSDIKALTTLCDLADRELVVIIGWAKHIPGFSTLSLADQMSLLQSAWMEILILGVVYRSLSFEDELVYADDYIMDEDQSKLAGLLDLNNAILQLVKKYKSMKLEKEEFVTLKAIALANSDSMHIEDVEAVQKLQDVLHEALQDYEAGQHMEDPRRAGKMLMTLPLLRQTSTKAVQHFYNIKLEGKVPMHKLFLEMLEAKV
Sequence of Nuclear receptor subfamily 1 group I member 3 (Homo sapiens) (Q14994 whole entry, looked up, the tested form may be a part): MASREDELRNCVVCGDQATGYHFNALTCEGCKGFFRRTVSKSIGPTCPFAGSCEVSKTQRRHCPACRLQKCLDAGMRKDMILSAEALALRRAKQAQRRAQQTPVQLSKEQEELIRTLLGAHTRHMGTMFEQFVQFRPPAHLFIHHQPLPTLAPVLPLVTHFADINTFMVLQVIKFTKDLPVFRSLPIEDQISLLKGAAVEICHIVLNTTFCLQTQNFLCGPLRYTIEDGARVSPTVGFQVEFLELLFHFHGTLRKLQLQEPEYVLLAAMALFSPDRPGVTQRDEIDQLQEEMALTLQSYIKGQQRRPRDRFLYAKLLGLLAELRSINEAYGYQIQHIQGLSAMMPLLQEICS
Sequence of Estrogen receptor (Homo sapiens) (P03372 whole entry, looked up, the tested form may be a part): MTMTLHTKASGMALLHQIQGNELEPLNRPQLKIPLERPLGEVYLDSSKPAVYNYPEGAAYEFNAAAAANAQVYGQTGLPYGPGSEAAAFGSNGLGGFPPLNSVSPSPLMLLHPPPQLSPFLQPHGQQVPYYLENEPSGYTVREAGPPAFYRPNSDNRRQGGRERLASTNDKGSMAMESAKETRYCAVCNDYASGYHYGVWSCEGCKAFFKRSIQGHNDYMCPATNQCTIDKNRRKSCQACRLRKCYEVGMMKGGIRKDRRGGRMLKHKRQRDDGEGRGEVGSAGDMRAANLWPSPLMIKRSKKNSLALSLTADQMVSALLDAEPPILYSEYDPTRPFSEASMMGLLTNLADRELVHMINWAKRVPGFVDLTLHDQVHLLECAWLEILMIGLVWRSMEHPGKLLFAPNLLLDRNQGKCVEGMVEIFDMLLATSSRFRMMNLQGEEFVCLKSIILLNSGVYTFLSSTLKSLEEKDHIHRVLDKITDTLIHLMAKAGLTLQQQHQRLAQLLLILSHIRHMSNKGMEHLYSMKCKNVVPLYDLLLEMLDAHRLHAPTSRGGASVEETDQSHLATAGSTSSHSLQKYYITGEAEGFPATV

CCOC(=O)[C@H](C)O
active: [2] 27.2 µM
not listed: [16] | [17] | [18] | [19]
inactive: all other assays above

CC(=O)Nc1nnc(S(N)(=O)=O)s1
not listed: [3] | [12] | [14] | [18] | [19]
inactive: all other assays above

c1ccc2c(c1)ccc1cc3c(ccc4ccccc43)cc12
not listed: [11] | [12] | [16] | [18] | [19]
inactive: all other assays above

Cc1cc(O)c(Cl)c(C)c1Cl
active: [2] 15.1 µM | [17] 26.8 µM
not listed: [6] | [14] | [15] | [16] | [18] | [19]
inactive: all other assays above

C=CCOc1c(Br)cc(Br)cc1Br
active: [2] 12.7 µM | [12] 23.7 µM | [17] 15.7 µM
not listed: [8] | [14] | [15] | [19]
inactive: all other assays above

CC1=Nc2ccc3ccccc3c2C1(C)C
active: [2] 1.78 µM | [6] 100 µM | [12] 2.97 µM | [17] 17.1 µM
not listed: [9] | [14] | [16]
inactive: all other assays above

CC(C)(C)C1CCCCC1=O (stereo not drawn)
active: [2] 76.6 µM
not listed: [12] | [14] | [16] | [18] | [19]
inactive: all other assays above

CCCCC(CC)CCC(CC(C)C)OS(=O)(=O)O (stereo not drawn)
active: [2] 27.2 µM
not listed: [6] | [14] | [15] | [16] | [18] | [19]
inactive: all other assays above

CC(C)(C)C(=O)C=Cc1ccc(Cl)cc1
active: [1] 36.8 µM | [2] 5.18 µM | [4] 25.1 µM | [5] 27.3 µM | [7] 164 µM | [8] 78.2 µM | [9] 53.8 µM | [10] 100 µM | [12] 26.3 µM | [16] 24.8 µM | [17] 26.1 µM | [13] 66.4 µM
inactive: [6] | [11] | [19] | [18]

CCc1ccc2c(c1)C(=O)c1ccccc1C2=O
active: [2] 3.01 µM | [12] 11.6 µM | [17] 4.61 µM
not listed: [7] | [11] | [14] | [15] | [18] | [19]
inactive: all other assays above

NCCCN1CCN(CCCN)CC1
active: [2] 53.7 µM
not listed: [3] | [12] | [14] | [15] | [18] | [19]
inactive: all other assays above

CC(C)c1ccc2c(c1)CC[C@H]1[C@](C)(CN)CCC[C@]21C
active: [1] 6.4 µM | [4] 6.13 µM | [9] 5.65 µM | [12] 5.66 µM | [13] 5.24 µM
inactive: [2] | [5] | [6] | [7] | [8] | [10] | [11] | [17]

CC(C)=CCC/C(C)=C\C#N
active: [2] 28.1 µM
not listed: [11] | [14] | [18] | [19]
inactive: all other assays above

Nc1nc2ccccc2[nH]1
not listed: [3] | [14] | [15] | [18] | [19]
inactive: all other assays above

C=C(C)[C@@H]1CCC2=CCC[C@@H](C)[C@]2(C)C1
active: [2] 1.52 µM | [17] 9.59 µM
not listed: [6] | [14] | [15] | [18]
inactive: all other assays above

Source: PubChem BioAssay (EPA / NIEHS)
